# Results taken from PubChem BioAssay (EPA / NIEHS).
# Results filed as inconclusive are left out. The source made the active and inactive calls. The calls were made as follows: active = hit-call score of the fitted dose curve at least 0.9, where 1 is the maximum; inconclusive = response in the unintended direction; inactive = score below 0.9.
# Tested on: Brachyury (BRA) Protein Expression, Deisenroth Lab, TBXT (gene 6862)
# Test: CCTE_Deisenroth_DEVTOX-GLR_Pluri_BRA: CCTE's DevTox GLR-Pluri Assay Evaluation of Brachyury (BRA) Protein Expression, Deisenroth Lab (AID 2284429)
# Method: CCTE_Deisenroth_DEVTOX-GLR_Pluri assay is a cell-based, multiplex-readout assay that uses RUES2-GLR, a human pluripotent cell line, with measurements taken at 48 hours after chemical dosing in a 384-well microplateCCTE_Deisenroth_DEVTOX-GLR_Pluri_BRA is 1 of 4 assay components calculated from the CCTE_Deisenroth_DEVTOX-GLR_Pluri assay and it measures an the percentage of cells in an mesoderm state. Using a type of inducible fluorescent protein reporter, gain-of-signal activity can be used to understand changes in gene expression with fluorescent microscopy. The percentage of BRA+ cells are determined by calculating the number of BRA+ cells divided by the cell count. To generalize the intended target to other relatable targets, this assay component is annotated to the transcription factor intended target family, where the subfamily is T-box protein.Data from the assay component CCTE_Deisenroth_DEVTOX-GLR_Pluri_BRA was analyzed as 1 assay endpoint. The endpoint is the percent BRA+ cell population minus the 0.2% DMSO control in the CCTE_Deisenroth_DEVTOX-GLR_Pluri assay. Furthermore, this assay endpoint can be referred to as a secondary readout, because this assay has produced multiple assay endpoints where this one serves as a measure of mesoderm differentiation.
# All assay protocols are aligned to the DevTox GLR-Endo assay workflow. Cells are seeded into 384-well microplates for 24 hours prior to initiating differentiation in defined media for a total duration of 48 hours. A total of two chemical exposures are administered in 24-hour intervals during the 48-hour differentiation period. At the assay termination point, cells are fixed and stained with a fluorescent dye demarcating the nucleus. High-content imaging is used to acquire brightfield and fluorescent channel images across 5 fields per well. Cell identification and mean biomarker fluorescence intensities are calculated with image analysis software to determine the total cell counts for viability assessment and the biomarker expression frequency for each lineage-dependent assay. A typical experimental design tests a 10-point concentration series (1 nM - 200 uM) for 28 compounds in single technical replicate. Assay plate controls include non-differentiated pluripotent cells (baseline control), lineage-specific differentiated cells (differentiation control), and DMSO solvent exposed differentiated cells (solvent control). Experiments typically comprise a minimum of four experimental replicates (n=4).
Structure (SMILES),AC50,outcome
CN1CCN2c3ccccc3Cc3ccccc3C2C1 (stereo not drawn),100 µM (active),–
Nc1cccc2c1CN(C1CCC(=O)NC1=O)C2=O (stereo not drawn),–,inactive
Cc1nc2sccn2c(=O)c1CCN1CCC(=C(c2ccc(F)cc2)c2ccc(F)cc2)CC1,24.1 µM (active),–
Cc1ccc(NC(=O)c2ccc(CN3CCN(C)CC3)cc2)cc1Nc1nccc(-c2cccnc2)n1,23.2 µM (active),–
CC1=C(/C=C/C(C)=C/C=C/C(C)=C\C(=O)O)C(C)(C)CCC1,16.7 µM (active),–
CCN(CC)CCNC(=O)c1c(C)[nH]c(/C=C2\C(=O)Nc3ccc(F)cc32)c1C,0.264 µM (active),–
O=C1Cc2cc(CCN3CCN(c4nsc5ccccc45)CC3)c(Cl)cc2N1,4.26 µM (active),–
CCCCCN=C(N)N/N=C/c1c[nH]c2ccc(OC)cc12,5.27 µM (active),–
COc1cc2ncnc(Nc3ccc(F)c(Cl)c3)c2cc1OCCCN1CCOCC1,–,inactive
Cc1nc(Nc2ncc(C(=O)Nc3c(C)cccc3Cl)s2)cc(N2CCN(CCO)CC2)n1,0.0529 µM (active),–
O=C(c1ccc(F)cc1)C1CCN(CCn2c(=O)[nH]c3ccccc3c2=O)CC1,127 µM (active),–
CNC(=O)c1cc(Oc2ccc(NC(=O)Nc3ccc(Cl)c(C(F)(F)F)c3)cc2)ccn1,1.3 µM (active),–
O=c1[nH]c(=O)n([C@H]2C[C@H](O)[C@@H](CO)O2)cc1Br,79.6 µM (active),–
